Like-named read-outs stand apart in the source and are kept apart here.
Tests used:
[1] = system: ACVR1B; settings: read-out: apparent Kd, n = 1
[2] = system: AURKB; settings: read-out: apparent Kd, n = 1

Question: For Lestaurtinib, which potency estimated from few doses ([1]; compound concentrations:100 nM and 1000 nM (sheet 'Lestaurtinib' of Supplementary Table 1),run:Lestaurtinib_02748_R1,Plate:MR024) is on record?
Answer: 417 nM

Question: And the potency estimated from few doses ([1]; compound concentrations:100 nM and 1000 nM (sheet 'Lestaurtinib' of Supplementary Table 1),run:Lestaurtinib_02748_R2,Plate:MR024)?
Answer: 745 nM

Question: What about the potency estimated from few doses ([1]; compound concentrations:100 nM and 1000 nM (sheet 'Lestaurtinib' of Supplementary Table 1),run:Lestaurtinib_02752_R3,Plate:MR025) of the same substance?
Answer: 724 nM

Question: What about the potency estimated from few doses ([1]; compound concentrations:100 nM and 1000 nM (sheet 'Lestaurtinib' of Supplementary Table 1),run:Lestaurtinib_02765_R1,Plate:MR026) of the same substance?
Answer: 811 nM

Question: What about the potency estimated from few doses ([1]; compound concentrations:100 nM and 1000 nM (sheet 'Lestaurtinib' of Supplementary Table 1),run:Lestaurtinib_02765_R2,Plate:MR026) of the same substance?
Answer: 488 nM

Question: And the potency estimated from few doses ([1]; compound concentrations:100 nM and 1000 nM (sheet 'Lestaurtinib' of Supplementary Table 1),run:Lestaurtinib_02766_R3,Plate:MR027)?
Answer: 495 nM

Question: And the potency estimated from few doses ([1]; compound concentrations:100 nM and 1000 nM (sheet 'Lestaurtinib' of Supplementary Table 1),run:Lestaurtinib_02768_R2,Plate:MR028)?
Answer: 577 nM

Question: And the potency estimated from few doses ([1]; compound concentrations:100 nM and 1000 nM (sheet 'Lestaurtinib' of Supplementary Table 1),run:Lestaurtinib_02768_R3,Plate:MR028)?
Answer: 533 nM

Question: And the potency estimated from few doses ([1]; compound concentrations:100 nM and 1000 nM (sheet 'Lestaurtinib' of Supplementary Table 1),run:Lestaurtinib_02795_R1,Plate:MR022)?
Answer: 857 nM

Question: What about the potency estimated from few doses ([1]; compound concentrations:100 nM and 1000 nM (sheet 'Lestaurtinib' of Supplementary Table 1),run:Lestaurtinib_02795_R2,Plate:MR022) of the same substance?
Answer: 563 nM

Question: And the potency estimated from few doses ([1]; compound concentrations:100 nM and 1000 nM (sheet 'Lestaurtinib' of Supplementary Table 1),run:Lestaurtinib_02795_R3,Plate:MR022)?
Answer: 806 nM

Question: What about the potency estimated from few doses ([1]; compound concentrations:100 nM and 1000 nM (sheet 'Lestaurtinib' of Supplementary Table 1),run:Lestaurtinib_02802_R1,Plate:MR029) of the same substance?
Answer: 480 nM

Question: And the potency estimated from few doses ([1]; compound concentrations:100 nM and 1000 nM (sheet 'Lestaurtinib' of Supplementary Table 1),run:Lestaurtinib_02802_R2,Plate:MR029)?
Answer: 584 nM

Question: What about the potency estimated from few doses ([1]; compound concentrations:100 nM and 1000 nM (sheet 'Lestaurtinib' of Supplementary Table 1),run:Lestaurtinib_02802_R3,Plate:MR029) of the same substance?
Answer: 656 nM

Question: What about the potency estimated from few doses ([1]; compound concentrations:100 nM and 1000 nM (sheet 'Lestaurtinib' of Supplementary Table 1),run:Lestaurtinib_02896_R1,Plate:MR030) of the same substance?
Answer: 549 nM

Question: What about the potency estimated from few doses ([1]; compound concentrations:100 nM and 1000 nM (sheet 'Lestaurtinib' of Supplementary Table 1),run:Lestaurtinib_02896_R3,Plate:MR030) of the same substance?
Answer: 494 nM

Question: And the potency estimated from few doses ([1]; compound concentrations:100 nM and 1000 nM (sheet 'Lestaurtinib' of Supplementary Table 1),run:Lestaurtinib_03172_R1,Plate:MR031)?
Answer: 377 nM

Question: And the potency estimated from few doses ([1]; compound concentrations:100 nM and 1000 nM (sheet 'Lestaurtinib' of Supplementary Table 1),run:Lestaurtinib_03172_R2,Plate:MR031)?
Answer: 568 nM

Question: And the potency estimated from few doses ([1]; compound concentrations:100 nM and 1000 nM (sheet 'Lestaurtinib' of Supplementary Table 1),run:Lestaurtinib_03172_R3,Plate:MR031)?
Answer: 598 nM

Question: And the potency estimated from few doses ([1]; compound concentrations:100 nM and 1000 nM (sheet 'Lestaurtinib' of Supplementary Table 1),run:Lestaurtinib_03252_R2,Plate:MR032)?
Answer: 547 nM

Question: And the potency estimated from few doses ([1]; compound concentrations:100 nM and 1000 nM (sheet 'Lestaurtinib' of Supplementary Table 1),run:Lestaurtinib_03260_R2,Plate:MR033)?
Answer: 551 nM

Question: And the potency estimated from few doses ([1]; compound concentrations:100 nM and 1000 nM (sheet 'Lestaurtinib' of Supplementary Table 1),run:Lestaurtinib_03260_R3,Plate:MR033)?
Answer: 778 nM

Question: And the potency estimated from few doses ([2]; compound concentrations:100 nM and 1000 nM (sheet 'Lestaurtinib' of Supplementary Table 1),run:Lestaurtinib_02339_R1,Plate:MR001)?
Answer: 261 nM

Question: And the potency estimated from few doses ([2]; compound concentrations:100 nM and 1000 nM (sheet 'Lestaurtinib' of Supplementary Table 1),run:Lestaurtinib_02339_R2,Plate:MR001)?
Answer: 143 nM

Question: And the potency estimated from few doses ([2]; compound concentrations:100 nM and 1000 nM (sheet 'Lestaurtinib' of Supplementary Table 1),run:Lestaurtinib_02364_R1,Plate:MR002)?
Answer: 260 nM

Question: What about the potency estimated from few doses ([2]; compound concentrations:100 nM and 1000 nM (sheet 'Lestaurtinib' of Supplementary Table 1),run:Lestaurtinib_02364_R2,Plate:MR002) of the same substance?
Answer: 159 nM

Question: What about the potency estimated from few doses ([2]; compound concentrations:100 nM and 1000 nM (sheet 'Lestaurtinib' of Supplementary Table 1),run:Lestaurtinib_02364_R3,Plate:MR002) of the same substance?
Answer: 220 nM

Question: What about the potency estimated from few doses ([2]; compound concentrations:100 nM and 1000 nM (sheet 'Lestaurtinib' of Supplementary Table 1),run:Lestaurtinib_02367_R2,Plate:MR003) of the same substance?
Answer: 304 nM

Question: What about the potency estimated from few doses ([2]; compound concentrations:100 nM and 1000 nM (sheet 'Lestaurtinib' of Supplementary Table 1),run:Lestaurtinib_02381_R1,Plate:MR004) of the same substance?
Answer: 278 nM

Question: What about the potency estimated from few doses ([2]; compound concentrations:100 nM and 1000 nM (sheet 'Lestaurtinib' of Supplementary Table 1),run:Lestaurtinib_02381_R2,Plate:MR004) of the same substance?
Answer: 232 nM

Question: What about the potency estimated from few doses ([2]; compound concentrations:100 nM and 1000 nM (sheet 'Lestaurtinib' of Supplementary Table 1),run:Lestaurtinib_02407_R2,Plate:MR005) of the same substance?
Answer: 132 nM

Question: What about the potency estimated from few doses ([2]; compound concentrations:100 nM and 1000 nM (sheet 'Lestaurtinib' of Supplementary Table 1),run:Lestaurtinib_02407_R3,Plate:MR005) of the same substance?
Answer: 268 nM

Question: What about the potency estimated from few doses ([2]; compound concentrations:100 nM and 1000 nM (sheet 'Lestaurtinib' of Supplementary Table 1),run:Lestaurtinib_02422_R1,Plate:MR006) of the same substance?
Answer: 157 nM

Question: What about the potency estimated from few doses ([2]; compound concentrations:100 nM and 1000 nM (sheet 'Lestaurtinib' of Supplementary Table 1),run:Lestaurtinib_02437_R3,Plate:MR007) of the same substance?
Answer: 26.5 nM

Question: What about the potency estimated from few doses ([2]; compound concentrations:100 nM and 1000 nM (sheet 'Lestaurtinib' of Supplementary Table 1),run:Lestaurtinib_02438_R2,Plate:MR008) of the same substance?
Answer: 158 nM

Question: And the potency estimated from few doses ([2]; compound concentrations:100 nM and 1000 nM (sheet 'Lestaurtinib' of Supplementary Table 1),run:Lestaurtinib_02438_R3,Plate:MR008)?
Answer: 161 nM

Question: What about the potency estimated from few doses ([2]; compound concentrations:100 nM and 1000 nM (sheet 'Lestaurtinib' of Supplementary Table 1),run:Lestaurtinib_02443_R1,Plate:MR009) of the same substance?
Answer: 193 nM

Question: And the potency estimated from few doses ([2]; compound concentrations:100 nM and 1000 nM (sheet 'Lestaurtinib' of Supplementary Table 1),run:Lestaurtinib_02443_R2,Plate:MR009)?
Answer: 260 nM

From publication PMC11062922 (Nature Chemical Biology, 2023)
